Test results from PubChem BioAssay (EPA / NIEHS).
Results filed as inconclusive are left out. The source made the active and inactive calls. The calls were made as follows, unless noted: active = hit-call score of the fitted dose curve at least 0.9, where 1 is the maximum; inconclusive = response in the unintended direction; inactive = score below 0.9.

Key:
[1] = target: human Peroxisome Proliferator-activated Receptor alpha (PPARa), PPARA (gene 5465) (UniProt Q07869); assay: ATG_PPARa_TRANS: Attagene TRANS-FACTORIAL HepG2 Assay for human Peroxisome Proliferator-activated Receptor alpha (PPARa) (AID 2283001);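 as to AC50: potency for gain of reporter signal over DMSO so agonist or activator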
Chain of human Peroxisome Proliferator-activated Receptor alpha (PPARa), PPARA (gene 5465) (Q07869 whole entry, looked up, the tested form may be a part): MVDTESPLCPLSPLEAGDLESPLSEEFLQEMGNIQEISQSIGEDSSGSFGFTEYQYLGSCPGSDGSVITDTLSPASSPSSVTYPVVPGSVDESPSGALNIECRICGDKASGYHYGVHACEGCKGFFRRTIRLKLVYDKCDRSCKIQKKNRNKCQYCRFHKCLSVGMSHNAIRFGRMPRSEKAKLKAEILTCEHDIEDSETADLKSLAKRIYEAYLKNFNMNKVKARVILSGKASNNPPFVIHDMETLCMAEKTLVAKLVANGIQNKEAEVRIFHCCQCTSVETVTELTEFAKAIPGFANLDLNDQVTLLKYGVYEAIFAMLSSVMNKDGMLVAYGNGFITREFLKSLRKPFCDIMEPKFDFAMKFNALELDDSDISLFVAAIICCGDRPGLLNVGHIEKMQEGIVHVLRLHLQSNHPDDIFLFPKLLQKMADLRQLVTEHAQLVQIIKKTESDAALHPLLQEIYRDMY
How it was run: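 HepG2 cells transiently transfected with multiplexed GAL4-UAS reporter units and chimeric NR-Gal4 constructs were dosed for 24 h. Reporter mRNA was measured by RT-PCR with fluorescent labelling and capillary electrophoresis; gain of signal fitted against DMSO.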

[2] = read-out: Intercellular Adhesion Molecule 1 (ICAM1), ICAM1 (gene 3383); assay: BSK_3C_ICAM1: BioMAP Diversity Plus: 3C Assay for Intercellular Adhesion Molecule 1 (ICAM1) Biomarker Activity (AID 2283003; active = hit-call score of the fitted dose curve at least 0.9, where 1 is the maximum; inactive = score below 0.9); conditions: primary human endothelial cells (HUVEC); actives raise or lower the signal
How it was run: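 Primary human umbilical vein endothelial cells in the BioMAP 3C system were exposed to chemicals for 24 h, then ICAM-1 was quantified by ELISA. Activity was fitted bidirectionally against the DMSO negative control baseline.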

[3] = BSK_3C_Proliferation: Cell Proliferation Assessment in the BioMAP Diversity Plus: 3C Assay (AID 2283006; active = hit-call score of the fitted dose curve at least 0.9, where 1 is the maximum; inactive = score below 0.9;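 as to AC50: potency may reflect either rise or fall in cell number versus DMSO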); conditions: primary human endothelial cells (HUVEC)
How it was run: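 Human umbilical vein endothelial cells were grown sub-confluent and exposed to chemical for 48 h, then fixed with 10% TCA and stained with 0.1% sulforhodamine B; absorbance at 560 nm gave relative cell number, fitted bidirectionally against DMSO baseline.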

[4] = target: human RAR-related Orphan Receptor beta (RORb), RORB (gene 6096) (UniProt Q92753); assay: ATG_RORb_TRANS: Attagene TRANS-FACTORIAL HepG2 Assay for human RAR-related Orphan Receptor beta (RORb) (AID 2283010)
Chain of human RAR-related Orphan Receptor beta (RORb), RORB (gene 6096) (Q92753 whole entry, looked up, the tested form may be a part): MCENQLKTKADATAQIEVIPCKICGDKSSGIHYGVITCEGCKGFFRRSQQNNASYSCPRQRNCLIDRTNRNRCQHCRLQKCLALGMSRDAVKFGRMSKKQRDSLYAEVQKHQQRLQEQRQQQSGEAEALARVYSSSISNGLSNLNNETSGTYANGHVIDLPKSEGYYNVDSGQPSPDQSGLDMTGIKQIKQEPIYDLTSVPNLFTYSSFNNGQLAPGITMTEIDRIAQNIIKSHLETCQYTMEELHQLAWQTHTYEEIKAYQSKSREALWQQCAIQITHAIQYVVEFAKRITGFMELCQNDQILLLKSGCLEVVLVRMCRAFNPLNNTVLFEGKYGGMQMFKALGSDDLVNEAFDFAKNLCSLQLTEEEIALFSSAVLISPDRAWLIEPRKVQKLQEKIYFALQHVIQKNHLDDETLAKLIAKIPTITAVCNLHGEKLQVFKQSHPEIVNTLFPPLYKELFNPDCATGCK
How it was run: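 HepG2 cells were transiently transfected with multiplexed GAL4-UAS reporter units expressing chimeric nuclear receptor–GAL4 proteins, then dosed for 24 h. Reporter mRNA was quantified by RT-PCR with fluorescent labelling and capillary electrophoresis; gain of signal was fitted relative to DMSO.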

[5] = target: Retinoic acid receptor RXR-alpha (Homo sapiens) (UniProt P19793); assay: ATG_RXRa_TRANS: Attagene TRANS-FACTORIAL HepG2 Assay for human Retinoid X Receptor alpha (RXRa) (AID 2283012)
Chain of Retinoic acid receptor RXR-alpha (Homo sapiens) (P19793 whole entry, looked up, the tested form may be a part): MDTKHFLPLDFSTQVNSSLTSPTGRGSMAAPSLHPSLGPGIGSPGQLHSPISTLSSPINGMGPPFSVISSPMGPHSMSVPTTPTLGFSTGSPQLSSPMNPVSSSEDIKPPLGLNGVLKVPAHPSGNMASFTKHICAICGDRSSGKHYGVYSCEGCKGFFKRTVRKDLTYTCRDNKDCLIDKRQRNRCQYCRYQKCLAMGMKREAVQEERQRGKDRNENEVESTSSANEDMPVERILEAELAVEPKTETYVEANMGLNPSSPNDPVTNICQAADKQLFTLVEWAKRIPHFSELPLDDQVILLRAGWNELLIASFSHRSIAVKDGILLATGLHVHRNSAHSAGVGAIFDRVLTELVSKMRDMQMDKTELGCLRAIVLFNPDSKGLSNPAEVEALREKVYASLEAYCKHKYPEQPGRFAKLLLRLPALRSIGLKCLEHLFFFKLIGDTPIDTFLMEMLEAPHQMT
How it was run: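 HepG2 cells transiently transfected with multiplexed GAL4-UAS reporter units and chimeric NR-GAL4 fusions, dosed 24 h. Reporter mRNA measured by RT-PCR, FAM labelling, HpaI digestion and capillary electrophoresis; gain-of-signal fitted relative to DMSO baseline.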

[6] = read-out: E-selectin (Homo sapiens) (UniProt P16581); assay: BSK_3C_Eselectin: BioMAP Diversity Plus: 3C Assay for Eselectin Biomarker Activity (AID 2283015; active = hit-call score of the fitted dose curve at least 0.9, where 1 is the maximum; inactive = score below 0.9;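 as to outcome: cell surface E-selectin protein quantified by ELISA 24 h after dosing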); conditions: primary human endothelial cells (HUVEC); actives raise or lower the signal
How it was run: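 Primary human umbilical vein endothelial cells (3C system) were dosed with chemical and cell-surface E-selectin measured by ELISA 24 h later. Bidirectional curve fitting used DMSO as negative control and baseline.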

[7] = read-out: Interleukin-1 alpha (IL1a), IL1A (gene 3552); assay: BSK_BE3C_IL1a: BioMAP Diversity Plus: BE3C Assay for Interleukin-1 alpha (IL1a) Biomarker Activity (AID 2283016; active = hit-call score of the fitted dose curve at least 0.9, where 1 is the maximum; inactive = score below 0.9); conditions: primary human bronchial epithelial cells; actives raise or lower the signal
How it was run: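 Human primary bronchial epithelial cells (BE3C system) were dosed with compound and IL-1a measured by ELISA 24 h later. Activity was fitted bidirectionally against DMSO baseline; cytotoxicity was tracked in parallel cultures by SRB total-protein staining.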

[8] = read-out: Monocyte Chemoattractant Protein-1 (MCP1), CCL2 (gene 6347); assay: BSK_3C_MCP1: BioMAP Diversity Plus: 3C Assay for Monocyte Chemoattractant Protein-1 (MCP1) Biomarker Activity (AID 2283017; active = hit-call score of the fitted dose curve at least 0.9, where 1 is the maximum; inactive = score below 0.9); conditions: primary human endothelial cells (HUVEC); actives raise or lower the signal
How it was run: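 Primary human umbilical vein endothelial cells (3C system) were exposed to test chemical for 24 h, after which MCP-1 was quantified by ELISA. Activity was fitted bidirectionally against DMSO as negative control and baseline.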

[9] = read-out: Monocyte Chemoattractant Protein-1 (MCP1), CCL2 (gene 6347); assay: BSK_4H_MCP1: BioMAP Diversity Plus: 4H Assay for Monocyte Chemoattractant Protein-1 (MCP1) Biomarker Activity (AID 2283018; active = hit-call score of the fitted dose curve at least 0.9, where 1 is the maximum; inactive = score below 0.9); conditions: primary human endothelial cells (HUVEC); actives raise or lower the signal
How it was run: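 Human umbilical vein endothelial cells (4H system) dosed with chemical; MCP-1 measured by ELISA 24 h after dosing. Bidirectional curve fitting against DMSO negative control as baseline; parallel SRB total-protein staining tracks overt cytotoxicity.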

[10] = read-out: Human Leukocyte Antigen - DR isotype (HLADR), HLA-DRA (gene 3122); assay: BSK_3C_HLADR: BioMAP Diversity Plus: 3C Assay for Human Leukocyte Antigen - DR isotype (HLADR) Biomarker Activity (AID 2283019; active = hit-call score of the fitted dose curve at least 0.9, where 1 is the maximum; inactive = score below 0.9;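 as to outcome: ELISA of cell-surface HLA-DR on HUVEC 24 h after dosing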); conditions: primary human endothelial cells (HUVEC); actives raise or lower the signal
How it was run: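 Primary human umbilical vein endothelial cells (3C system) were dosed with compound and cell-surface HLA-DR was quantified by ELISA at 24 h. Activity was fitted bidirectionally against DMSO as negative control and baseline.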

[11] = read-out: Interleukin-8 (IL8), CXCL8 (gene 3576); assay: BSK_3C_IL8: BioMAP Diversity Plus: 3C Assay for Interleukin-8 (IL8) Biomarker Activity (AID 2283020; active = hit-call score of the fitted dose curve at least 0.9, where 1 is the maximum; inactive = score below 0.9); conditions: primary human endothelial cells (HUVEC); actives raise or lower the signal
How it was run: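 Primary human umbilical vein endothelial cells (3C system) were exposed to test chemical for 24 h, then IL-8 was quantified by ELISA. Responses were fitted bidirectionally against DMSO vehicle as baseline.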

[12] = target: human Retinoic Acid Receptor beta (RARb), RARB (gene 5915) (UniProt P10826); assay: ATG_RARb_TRANS: Attagene TRANS-FACTORIAL HepG2 Assay for human Retinoic Acid Receptor beta (AID 2283004)
How it was run: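 HepG2 cells transiently transfected with multiplexed GAL4-UAS reporter units expressing chimeric NR–Gal4 fusions; 24 h compound exposure. Reporter mRNA quantified by RT-PCR, 6-FAM labelling, HpaI digestion and capillary electrophoresis; gain-of-signal fitted against DMSO baseline.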

[13] = target: Retinoic acid receptor alpha (Homo sapiens) (UniProt P10276); assay: ATG_RARa_TRANS: Attagene TRANS-FACTORIAL HepG2 Assay for human Retinoic Acid Receptor alpha (RARa) (AID 2283005)
How it was run: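 HepG2 cells transiently transfected with multiple reporter units expressing chimeric RARα-GAL4 fusion, with GAL4-UAS-driven reporters. After 24 h compound exposure, reporter mRNA induction quantified by RT-PCR and capillary electrophoresis with fluorescent labeling; gain-of-signal fitted relative to DMSO control.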

[14] = target: Peroxisome proliferator-activated receptor gamma (Homo sapiens) (UniProt P37231); assay: ATG_PPARg_TRANS: Attagene TRANS-FACTORIAL HepG2 Assay for human Peroxisome Proliferator-activated Receptor-gamma (PPARg) (AID 2283007)
Chain of Peroxisome proliferator-activated receptor gamma (Homo sapiens) (P37231 whole entry, looked up): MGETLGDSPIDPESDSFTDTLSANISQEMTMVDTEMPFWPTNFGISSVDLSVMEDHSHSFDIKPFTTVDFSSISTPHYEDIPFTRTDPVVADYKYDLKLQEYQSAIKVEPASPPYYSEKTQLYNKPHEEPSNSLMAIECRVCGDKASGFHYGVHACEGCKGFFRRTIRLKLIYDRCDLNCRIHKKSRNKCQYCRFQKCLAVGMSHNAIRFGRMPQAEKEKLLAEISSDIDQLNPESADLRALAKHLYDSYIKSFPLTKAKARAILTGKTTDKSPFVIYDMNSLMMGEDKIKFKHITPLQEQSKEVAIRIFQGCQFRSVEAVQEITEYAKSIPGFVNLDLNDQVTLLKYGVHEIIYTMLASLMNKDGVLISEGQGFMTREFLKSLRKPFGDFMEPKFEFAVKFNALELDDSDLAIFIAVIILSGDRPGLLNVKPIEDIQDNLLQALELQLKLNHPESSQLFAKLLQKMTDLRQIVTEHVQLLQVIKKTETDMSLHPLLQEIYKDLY
How it was run: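 Human hepatoma HepG2, transient MRTU transfection, 24 h treatment. mRNA reporter signal by RT-PCR plus capillary electrophoresis, fluorescence detection; fitted for increase over DMSO negative control.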

[15] = target: human Retinoic Acid Receptor gamma (RARg), RARG (gene 5916) (UniProt P13631); assay: ATG_RARg_TRANS: Attagene TRANS-FACTORIAL HepG2 Assay for human Retinoic Acid Receptor gamma (RARg) (AID 2283009)
How it was run: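 HepG2 cells transiently transfected with multiplexed reporter units expressing chimeric RARg-GAL4 and GAL4-UAS-driven reporters; 24 h compound exposure. Reporter mRNA quantified by RT-PCR with fluorescent labelling and capillary electrophoresis; gain-of-signal fitted relative to DMSO baseline.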

[16] = target: human RAR-related Orphan Receptor gamma (RORg), RORC (gene 6097) (UniProt P51449); assay: ATG_RORg_TRANS: Attagene TRANS-FACTORIAL HepG2 Assay for human RAR-related Orphan Receptor gamma (RORg) (AID 2283011)
Chain of human RAR-related Orphan Receptor gamma (RORg), RORC (gene 6097) (P51449 whole entry, looked up, the tested form may be a part): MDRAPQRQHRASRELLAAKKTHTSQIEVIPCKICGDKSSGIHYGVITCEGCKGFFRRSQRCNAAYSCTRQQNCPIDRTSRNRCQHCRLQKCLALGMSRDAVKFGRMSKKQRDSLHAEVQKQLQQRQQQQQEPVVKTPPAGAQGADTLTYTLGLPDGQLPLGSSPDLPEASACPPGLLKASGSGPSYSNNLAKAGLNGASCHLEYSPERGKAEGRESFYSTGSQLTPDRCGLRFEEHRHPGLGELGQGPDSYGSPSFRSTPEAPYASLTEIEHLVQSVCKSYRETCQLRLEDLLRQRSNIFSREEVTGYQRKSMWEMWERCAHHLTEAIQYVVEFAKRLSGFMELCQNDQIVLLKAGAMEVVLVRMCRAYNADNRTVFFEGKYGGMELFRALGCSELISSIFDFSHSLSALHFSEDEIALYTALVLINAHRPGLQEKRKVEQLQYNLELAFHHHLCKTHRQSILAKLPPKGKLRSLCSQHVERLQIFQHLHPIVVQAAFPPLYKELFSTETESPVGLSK
How it was run: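 Readout: reporter transcript induction (RT-PCR, fluorescent primer extension, capillary electrophoresis) after 24 h compound exposure of transiently transfected HepG2 cells carrying a RORg-Gal4 chimera and GAL4-UAS reporters; DMSO served as baseline, with increasing signal fitted.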

[17] = target: human Thyroid Receptor alpha (THRa1), THRA (gene 7067) (UniProt P10827); assay: ATG_THRa1_TRANS: Attagene TRANS-FACTORIAL HepG2 Assay for human Thyroid Receptor alpha (THRa1) (AID 2283014)
Chain of human Thyroid Receptor alpha (THRa1), THRA (gene 7067) (P10827 whole entry, looked up, the tested form may be a part): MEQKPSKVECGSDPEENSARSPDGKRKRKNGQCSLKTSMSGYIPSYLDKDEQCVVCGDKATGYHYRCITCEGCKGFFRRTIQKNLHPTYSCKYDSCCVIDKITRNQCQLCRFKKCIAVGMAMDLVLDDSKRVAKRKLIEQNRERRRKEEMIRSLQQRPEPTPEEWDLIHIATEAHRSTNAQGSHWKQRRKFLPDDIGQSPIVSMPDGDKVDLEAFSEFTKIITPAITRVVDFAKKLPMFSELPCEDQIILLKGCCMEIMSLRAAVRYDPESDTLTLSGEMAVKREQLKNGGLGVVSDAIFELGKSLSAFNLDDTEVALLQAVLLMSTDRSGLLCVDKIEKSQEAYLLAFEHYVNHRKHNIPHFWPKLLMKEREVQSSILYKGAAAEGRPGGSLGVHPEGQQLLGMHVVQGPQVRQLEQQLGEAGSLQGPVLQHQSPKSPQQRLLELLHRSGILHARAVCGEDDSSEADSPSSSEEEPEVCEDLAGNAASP
How it was run: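 HepG2 cells transiently transfected with multiplexed GAL4-UAS reporter units for exogenous chimeric THRa1-Gal4; reporter mRNA measured 24 h after dosing by RT-PCR, 6-FAM labelling, HpaI digestion and capillary electrophoresis. Gain-of-signal fitted versus DMSO baseline.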

[18] = target: human Peroxisome Proliferator-activated Receptor delta (PPARd), PPARD (gene 5467) (UniProt Q03181); assay: ATG_PPARd_TRANS: Attagene TRANS-FACTORIAL HepG2 Assay for human Peroxisome Proliferator-activated Receptor delta (PPARd) (AID 2283002)
Chain of human Peroxisome Proliferator-activated Receptor delta (PPARd), PPARD (gene 5467) (Q03181 whole entry, looked up, the tested form may be a part): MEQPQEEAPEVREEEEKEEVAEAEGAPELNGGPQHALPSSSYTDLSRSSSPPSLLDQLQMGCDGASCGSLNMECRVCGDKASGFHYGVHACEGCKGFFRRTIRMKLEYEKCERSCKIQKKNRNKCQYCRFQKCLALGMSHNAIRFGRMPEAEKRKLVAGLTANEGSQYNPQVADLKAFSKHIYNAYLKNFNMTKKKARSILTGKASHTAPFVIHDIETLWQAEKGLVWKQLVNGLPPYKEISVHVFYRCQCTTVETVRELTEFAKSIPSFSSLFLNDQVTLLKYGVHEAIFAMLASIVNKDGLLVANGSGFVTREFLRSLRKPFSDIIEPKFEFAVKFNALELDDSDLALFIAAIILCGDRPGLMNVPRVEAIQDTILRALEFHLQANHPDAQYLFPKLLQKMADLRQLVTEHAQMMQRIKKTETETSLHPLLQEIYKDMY
How it was run: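 Measured quantity: GAL4-UAS reporter transcript induction in HepG2 after 24 h chemical dosing, with NR-Gal4 chimeras supplied by transient transfection. Detection by RT-PCR and capillary electrophoresis; upward fit against DMSO.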

[19] = target: Nuclear receptor subfamily 1 group I member 2 (Homo sapiens) (UniProt O75469); assay: ATG_PXR_TRANS: Attagene TRANS-FACTORIAL HepG2 Assay for human Pregnane X Receptor (PXR) (AID 2283008)
Chain of Nuclear receptor subfamily 1 group I member 2 (Homo sapiens) (O75469 whole entry, looked up, the tested form may be a part): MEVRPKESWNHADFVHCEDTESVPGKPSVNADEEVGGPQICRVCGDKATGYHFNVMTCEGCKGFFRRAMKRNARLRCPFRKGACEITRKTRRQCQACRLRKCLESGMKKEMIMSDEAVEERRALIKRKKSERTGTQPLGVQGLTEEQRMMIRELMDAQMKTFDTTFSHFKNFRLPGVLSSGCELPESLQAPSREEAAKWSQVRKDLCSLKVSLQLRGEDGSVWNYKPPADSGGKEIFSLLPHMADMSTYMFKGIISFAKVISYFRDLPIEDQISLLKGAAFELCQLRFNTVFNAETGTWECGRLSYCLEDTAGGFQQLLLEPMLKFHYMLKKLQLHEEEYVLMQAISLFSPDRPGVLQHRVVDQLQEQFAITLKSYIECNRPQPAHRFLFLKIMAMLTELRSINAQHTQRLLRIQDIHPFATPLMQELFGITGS
How it was run: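 Read-out is fluorescence of labelled reporter cDNA fragments separated by capillary electrophoresis after RT-PCR and HpaI digestion. Source: HepG2 cells carrying PXR-GAL4/UAS reporter constructs, treated 24 h; activity fitted upward relative to DMSO.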

[20] = target: human Retinoid X Receptor beta (RXRb), RXRB (gene 6257) (UniProt P28702); assay: ATG_RXRb_TRANS: Attagene TRANS-FACTORIAL HepG2 Assay for human Retinoid X Receptor beta (RXRb) (AID 2283013)
Chain of human Retinoid X Receptor beta (RXRb), RXRB (gene 6257) (P28702 whole entry, looked up, the tested form may be a part): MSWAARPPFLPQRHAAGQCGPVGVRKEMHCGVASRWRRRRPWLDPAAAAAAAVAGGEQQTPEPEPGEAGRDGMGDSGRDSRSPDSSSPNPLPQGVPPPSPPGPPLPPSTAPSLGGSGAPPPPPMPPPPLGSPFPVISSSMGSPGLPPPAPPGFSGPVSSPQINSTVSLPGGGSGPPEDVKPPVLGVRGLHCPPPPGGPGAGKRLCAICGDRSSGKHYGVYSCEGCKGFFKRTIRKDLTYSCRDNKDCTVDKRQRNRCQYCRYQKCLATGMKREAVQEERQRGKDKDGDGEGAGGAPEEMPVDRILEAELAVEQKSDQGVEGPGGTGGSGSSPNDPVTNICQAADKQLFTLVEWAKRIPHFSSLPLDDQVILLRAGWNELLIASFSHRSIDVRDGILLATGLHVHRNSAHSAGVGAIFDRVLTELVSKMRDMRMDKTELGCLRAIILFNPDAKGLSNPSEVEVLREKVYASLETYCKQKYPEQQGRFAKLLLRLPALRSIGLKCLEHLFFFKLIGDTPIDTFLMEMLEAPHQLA
How it was run: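 HepG2 cells transiently transfected with multiplexed reporter units driven by GAL4-UAS and exogenous chimeric NR-Gal4 proteins; treated 24 h. Reporter mRNA measured by RT-PCR, 6-FAM labelling and capillary electrophoresis; gain-of-signal fitted versus DMSO baseline.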

Chain of E-selectin (Homo sapiens) (P16581 whole entry, looked up): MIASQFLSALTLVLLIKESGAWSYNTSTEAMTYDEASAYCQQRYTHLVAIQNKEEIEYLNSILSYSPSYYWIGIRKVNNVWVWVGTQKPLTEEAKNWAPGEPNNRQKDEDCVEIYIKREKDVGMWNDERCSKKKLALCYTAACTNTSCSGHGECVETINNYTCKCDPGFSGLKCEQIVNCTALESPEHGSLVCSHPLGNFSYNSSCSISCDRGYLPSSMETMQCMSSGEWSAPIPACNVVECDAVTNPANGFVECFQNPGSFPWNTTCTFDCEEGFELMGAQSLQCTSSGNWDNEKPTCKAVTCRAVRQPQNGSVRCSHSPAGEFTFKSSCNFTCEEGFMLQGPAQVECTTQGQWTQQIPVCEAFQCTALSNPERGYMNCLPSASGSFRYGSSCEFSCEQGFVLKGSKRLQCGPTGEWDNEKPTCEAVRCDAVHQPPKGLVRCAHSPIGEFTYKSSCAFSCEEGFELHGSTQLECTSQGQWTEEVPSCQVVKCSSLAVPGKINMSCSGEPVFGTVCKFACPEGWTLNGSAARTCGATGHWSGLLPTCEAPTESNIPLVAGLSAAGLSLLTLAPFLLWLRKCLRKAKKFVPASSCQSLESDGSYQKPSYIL

CCCCCCCCC=O
AC50 [1]: 100 µM (active) | outcome [2]: inactive | outcome [3]: inactive | outcome [4]: inactive | outcome [5]: inactive | outcome [6]: inactive | outcome [7]: inactive | outcome [8]: inactive | outcome [9]: inactive | outcome [10]: inactive | outcome [11]: inactive

C=CC(=O)OCCOCCOCC
outcome [1]: inactive | outcome [12]: inactive | outcome [13]: inactive | AC50 [14]: 17 µM (active) | outcome [15]: inactive | outcome [16]: inactive | outcome [17]: inactive

Cc1ncc([N+](=O)[O-])n1C
outcome [1]: inactive | outcome [18]: inactive | outcome [19]: inactive | outcome [5]: inactive | AC50 [20]: 100 µM (active)

CC(C=O)Cc1ccc(C(C)C)cc1 (stereo not given)
AC50 [1]: 49.1 µM (active) | outcome [18]: inactive | outcome [19]: inactive | outcome [20]: inactive

O=C1c2ccccc2C(=O)N1SC1CCCCC1
outcome [1]: inactive | outcome [18]: inactive | outcome [19]: inactive | AC50 [20]: 44.4 µM (active)

CCCCCCCCCCCCSC
outcome [1]: inactive | outcome [18]: inactive | outcome [16]: inactive | AC50 [20]: 100 µM (active) | outcome [17]: inactive

CC(C)c1ccc(C(C)C)cc1
outcome [1]: inactive | AC50 [2]: 35.8 µM (active) | AC50 [3]: 33.8 µM (active) | outcome [19]: inactive | outcome [4]: inactive | AC50 [20]: 66.5 µM (active) | outcome [17]: inactive | AC50 [6]: 36.1 µM (active) | AC50 [7]: 29.1 µM (active) | AC50 [8]: 36.8 µM (active) | AC50 [9]: 29.9 µM (active) | AC50 [10]: 34.6 µM (active) | outcome [11]: inactive

CCCC[n+]1ccccc1
outcome [1]: inactive | outcome [12]: inactive | outcome [13]: inactive | outcome [19]: inactive | outcome [15]: inactive | outcome [4]: inactive | outcome [20]: inactive

CC(O)C(C)O (stereo not given)
outcome [1]: inactive | outcome [18]: inactive | outcome [19]: inactive | outcome [16]: inactive | outcome [5]: inactive | outcome [17]: inactive

Cc1ccc2sc3cccc(C)c3c2c1
outcome [1]: inactive | outcome [18]: inactive | outcome [16]: inactive | outcome [20]: inactive | outcome [17]: inactive

NCCCN1CCOCC1
outcome [1]: inactive | outcome [18]: inactive | outcome [20]: inactive | outcome [17]: inactive

C=C[Si](OCC)(OCC)OCC
outcome [1]: inactive | outcome [2]: inactive | outcome [3]: inactive | AC50 [19]: 2.2 µM (active) | outcome [16]: inactive | outcome [5]: inactive | outcome [20]: inactive | outcome [6]: inactive | outcome [7]: inactive | outcome [8]: inactive | outcome [9]: inactive | outcome [10]: inactive | outcome [11]: inactive

CCCc1c(OCCCOc2ccc(OCC(=O)O)cc2)ccc(C(C)=O)c1O
AC50 [1]: 0.322 µM (active) | AC50 [18]: 0.0841 µM (active) | outcome [5]: inactive | AC50 [20]: 8.03 µM (active) | outcome [17]: inactive

O=C1CCc2ccccc2O1
outcome [1]: inactive | outcome [14]: inactive | outcome [19]: inactive | outcome [5]: inactive | outcome [20]: inactive

C=C(C)C(=O)Nc1ccc(Cl)c(Cl)c1
outcome [1]: inactive | AC50 [14]: 18.4 µM (active) | AC50 [19]: 7.08 µM (active) | outcome [4]: inactive | outcome [5]: inactive | AC50 [20]: 41 µM (active) | outcome [17]: inactive

O=C(O)CCCCC1CCSS1 (stereo not given)
outcome [1]: inactive | outcome [14]: inactive | outcome [4]: inactive | outcome [16]: inactive
